Results filed as inconclusive are left out. Where a call stands in place of a potency, no number is given. Activity calls are given as the source filed them. The call rests on the fitted dose curve; in most records, active means well fitted cell-killing curve with a large enough effect in the repeat runs; inconclusive means weak or mixed curves, or effect the other way; inactive means flat fitted curve, though single readings scatter.
Assay: qHTS RealTime-Glo MT Cell Viability Assay in HEK293 cells - 24 hour (AID 1224886); further: potency means the concentration at half of the fitted maximal effect
Conditions: RealTime-Glo luminescence; series mostly up to 76.8 µM
Outline: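 HEK293 cells seeded with NanoLuc/prosubstrate reagent, rested 5 h at 37 C, then dosed and kept at 37 C up to 40 h. Nonlytic real-time luminescence from viable cells read at 0, 8, 16, 24, 32 and 40 h.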
Further: nearly all actives have a fitted effect of over 50% in size.

| SMILES | Potency |
| --- | --- |
| c1ccc(CNCc2ccccc2)cc1 | inactive |
| O=C1Nc2cc(Cl)ccc2Oc2ccccc21 | inactive |
| Cn1c(NCCN(CCO)CCCc2ccc([N+](=O)[O-])cc2)cc(=O)n(C)c1=O | inactive |
| CCN1CCC[C@H]1CNC(=O)c1c(OC)ccc(Br)c1OC | inactive |
| CN1CCC(=C2c3ccccc3C=Cc3ccccc32)CC1 | inactive |
| CC(C)CCCCCCOC(=O)c1ccc(C(=O)OCCCCCCC(C)C)c(C(=O)OCCCCCCC(C)C)c1 | inactive |
| CC(=O)/C=C/C1C(C)=CCCC1(C)C (stereo not drawn) | inactive |
| SC1CCCC1 | inactive |
| O=C1[C@H](CC[C@H](O)c2ccc(F)cc2)[C@@H](c2ccc(O)cc2)N1c1ccc(F)cc1 | 23.9 µM (active) |
| Nc1nc(N)c(-c2ccccc2)s1 | inactive |
| O=C(CC(=O)c1ccccc1)c1ccccc1 | inactive |
| COC(=O)C(C)=O | inactive |
| CN(C)C/C=C(/c1ccc(Br)cc1)c1cccnc1 | inactive |
| CC[C@]12CCCN3CCc4c(n(c5ccccc45)C(=O)C1)[C@@H]32 | 4.77 µM (active) |
| Nc1nc(N)c2nc(CNc3ccc(C(=O)N[C@@H](CCC(=O)O)C(=O)O)cc3)cnc2n1 | inactive |
| C=Cc1c(C)c2cc3[nH]c(cc4nc(cc5nc(cc1[nH]2)C(C)=C5CCC(=O)O)C(CCC(=O)O)=C4C)c(C)c3C=C | inactive |
| O=C(Cl)c1c(Cl)cccc1Cl | inactive |
| O=C(c1ccc(O)cc1)c1ccc(O)cc1 | inactive |
| O=c1[nH]cnc2ccccc12 | inactive |
| Cc1ccc(C(=O)C(C)CN2CCCCC2)cc1 (stereo not drawn) | inactive |
| Oc1ccc(O)c2c(O)cccc12 | inactive |
| CCCCOC(=O)c1ccccc1C(=O)OCC(CC)CCCC (stereo not drawn) | inactive |
| O=C=NC1CCC(CC2CCC(N=C=O)CC2)CC1 (stereo not drawn) | inactive |
| CCOc1cc(OCC)c(C(=O)CCC(=O)O)cc1OCC | inactive |
| O=CNc1ccccc1 | inactive |
| CCOc1nc2cccc(C(=O)O)c2n1Cc1ccc(-c2ccccc2-c2nn[nH]n2)cc1 | inactive |
| CCCCCCc1ccc(N)cc1 | inactive |
| O=C(O)Cc1cc(I)c(Oc2ccc(O)c(I)c2)c(I)c1 | inactive |

Assay: qHTS RealTime-Glo MT Cell Viability Assay in HEK293 cells - 8 hour (AID 1224887); further: top concentration of the series differs between compounds
Conditions: RealTime-Glo luminescence; series mostly up to 76.8 µM
Outline: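 Viable HEK293 cells reduce a cell-permeant prosubstrate; the product diffuses out and is consumed by NanoLuc in the medium to give light. Compounds went in after a 5 h incubation and plates were read over the treatment course.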

| SMILES | Potency |
| --- | --- |
| c1ccc(CNCc2ccccc2)cc1 | inactive |
| CCN(CC)C(C)CN1c2ccccc2Sc2ccccc21 (stereo not drawn) | inactive |
| CC(=O)CC(=O)c1ccccc1 | inactive |
| Cn1c(NCCN(CCO)CCCc2ccc([N+](=O)[O-])cc2)cc(=O)n(C)c1=O | inactive |
| CC[C@@H]1C[C@H](N(Cc2cc(C(F)(F)F)cc(C(F)(F)F)c2)C(C)=O)c2cc(C(F)(F)F)ccc2N1C(=O)OC(C)C | inactive |
| Cn1c(N)nc2nc[nH]c2c1=O | inactive |
| CC(C)(C)C(=O)OCOP(=O)(COCCn1cnc2c(N)ncnc21)OCOC(=O)C(C)(C)C | inactive |
| CN(C(=O)CCCOc1ccc2[nH]c(=O)ccc2c1)C1CCCCC1 | inactive |
| CCCOc1ccc2nc(NC(=O)OC)[nH]c2c1 | inactive |
| Nc1nc(N)c(-c2ccccc2)s1 | inactive |
| C=CC(=O)OCCOC(=O)CCC(=O)O | inactive |
| COC(=O)C(C)=O | inactive |
| CN(C)C/C=C(/c1ccc(Br)cc1)c1cccnc1 | inactive |
| Nc1nc(N)c2nc(CNc3ccc(C(=O)N[C@@H](CCC(=O)O)C(=O)O)cc3)cnc2n1 | inactive |
| CCCCC(CC)COCCCN (stereo not drawn) | inactive |
| O=c1[nH]cnc2ccccc12 | inactive |
| Nc1nc(CC(=O)O)cs1 | inactive |
| CC/C(=C\C(=N/O)C(N)=O)C(C)[N+](=O)[O-] (stereo not drawn) | inactive |
| O=C=NC1CCC(CC2CCC(N=C=O)CC2)CC1 (stereo not drawn) | inactive |
| O=C(O)Cc1cc(I)c(Oc2ccc(O)c(I)c2)c(I)c1 | inactive |

From PubChem BioAssay (Tox21)
